JMJD2A Tudor inh = inhibitors of human JMJD2A Tudor domain | O75164 | Potency, µM (highest dose often 114 µM), inactives show top-dose activity change, negative = inhibition, hits mostly inhibitors | AID 504339 | AlphaScreen JMJD2A-Tudor / H3K4me3 peptide binding | hit rate 4.4% among 390,000; also: % is scaled to controls: 0 for no effect and ±100 for the full control effect; nearly all actives have a fitted effect of over 50% in size
HP1b binding inh = HP1-beta chromodomain-methylated histone interaction inhibition. P83916. AlphaScreen HP1-beta / biotin-H3K9me3 peptide binding. Potency, µM (doses to about 114 µM), without a hit: at the top dose activity change, negative = inhibition, most hits filed as inhibitors. hit rate 0.56% among 390,000. AID 540317; also: nearly all actives have a fitted effect of over 70% in size
Target sequence (P83916 whole entry, looked up): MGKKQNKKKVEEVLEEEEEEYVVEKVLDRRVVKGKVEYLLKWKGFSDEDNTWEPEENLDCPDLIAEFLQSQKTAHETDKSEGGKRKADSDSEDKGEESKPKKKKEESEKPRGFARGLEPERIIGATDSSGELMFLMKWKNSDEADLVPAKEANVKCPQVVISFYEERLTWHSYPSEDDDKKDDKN
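HP1-beta protein (50 nM final) preincubated 30 min at room temperature with biotinylated H3(1-18)K9me3 peptide (50 nM) in PBS pH 7.4, 0.01% Tween-20, then compound added for 30 min. AlphaScreen streptavidin donor/nickel chelate acceptor beads (10 ug/mL final), 30 min dark, luminescence read.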
Sfp inh = Sfp phosphopantetheinyl transferase inhibition; hit rate 3.5% among 310,000; Potency, µM, inactives show largest response in the series, negative = inhibition, hits mostly inhibitors; Biochemical Sfp PPTase activity, qHTS; Q9F4F7;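 also: the enzyme is Sfp with the accession as filed and its product quenches rhodamine fluorescence; 0% = enzyme reaction without inhibitor and -100% = no enzyme wells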
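With Hepes-Na pH 7.6 buffer containing 10 mM MgCl2, Sfp (15 nM) modified BHQ-2-YbbR (12.5 uM) using rhodamine-CoA (5 uM). Two reads 30 minutes apart at 525/598 nm yielded each well's rate.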
G9a block = blocks human histone lysine methyltransferase G9a; G9a H3K9 monomethylation, AlphaScreen, 2 h; Potency, µM (top dose mostly 102 µM), without a hit: at the top dose activity, negative = inhibition, most hits filed as inhibitors; hit rate 8.8% among 350,000; AID 504332; Q96KQ7; also: % is scaled to controls: 0 for no effect and ±100 for the full control effect; nearly all actives have a fitted effect of over 75% in size
Target sequence (Q96KQ7 913-1193 limits assumed): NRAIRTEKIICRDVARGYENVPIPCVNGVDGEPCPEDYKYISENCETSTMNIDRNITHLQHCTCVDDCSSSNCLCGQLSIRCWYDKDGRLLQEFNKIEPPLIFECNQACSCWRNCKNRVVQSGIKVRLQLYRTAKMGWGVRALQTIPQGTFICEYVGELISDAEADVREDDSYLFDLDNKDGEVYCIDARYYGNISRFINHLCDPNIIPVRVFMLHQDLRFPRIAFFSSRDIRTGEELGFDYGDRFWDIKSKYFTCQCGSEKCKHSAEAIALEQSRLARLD
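Enzyme 20 nM + cpd, 15 min RT; add b-H3K9 pep 500 nM / SAM 20 uM; 2 h RT; anti-H3K9me1 Ab 0.5 ug/mL + SA donor / anti-rabbit acceptor beads 20 ug/mL each, 10 min; AlphaScreen read.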
BAZ2B inh = blocks human BAZ2B. AlphaScreen BAZ2B-H3K14Ac peptide displacement. Potency, µM (titrated, usually from 114 µM), for the others: top-dose activity change, negative = inhibition, hits mostly inhibitors. hit rate 4.4% among 360,000. AID 504333; also: % is scaled to controls: 0 for no effect and ±100 for the full control effect; nearly all actives have a fitted effect of over 60% in size
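AlphaScreen displacement of biotin-H3(5-23)K14Ac peptide (50 nM final) from BAZ2B (50 nM final) in PBS pH 7.4, 0.01% Tween-20; complex preformed 30 min RT, then compounds (top 110 uM) 30 min RT, beads 20 min dark.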
The depositor's hits bear a star; ? = inconclusive; nt = no result given; [ ] = dose if it differs, or a comment. Rows were chosen to be rich in hits. Some 12% of all compounds tested hit in one or more screens of this group. Calls follow the shape of the dose curve; as a rule, active = well fitted curve in the direction sought with a large enough effect; inconclusive = small, poorly fitted or top-dose-only effect, or another doubt; inactive = no such curve, though single readings can be large; an effect the other way counts as inactive or inconclusive. Potency is read from the fitted curve at half-maximal effect.

SMILES	JMJD2A Tudor inh	HP1b binding inh	Sfp inh	G9a block	BAZ2B inh
C=CCSc1nnc(NC(=O)c2nc(SCC)ncc2Cl)s1	-18%	12%	15%	7.9µM*	-27%
CCOC(=O)CN1c2ccccc2NC(=O)CC1C (stereo not drawn)	-25%	48%	15%	45µM*	0%
O=C(O)/C=C/C(=O)Nc1ccc(Oc2ncnc3cc(Cl)ccc23)nc1	-20%	-6%	79µM*	?	-10%
CCCc1cc(=O)[nH]c(SCC(=O)N(C)CC(=O)Nc2ccc(F)cc2)n1	-4%	33%	nt	-2%[2.33 µM]	2%
CCn1c(=S)[nH]c2cc(C(=O)O)ccc21	nt	nt	?	45µM*	-12%
COC(=O)C1=C(C)N(CCc2ccccc2)C(=O)/C1=C\c1ccco1	40µM*	-59%	50µM*	32µM*	35µM*
O=C(Nc1ccc(-c2nnc3n2CCCCC3)cc1)c1cc2ccccc2o1	-17%	8%	1%	1%[59 µM]	-7%
CC1=C(C(=O)Nc2ccc(C(=O)N3CCN(c4ccccc4F)CC3)cc2)SCCO1	?	3%	8%	-16%	?
CC1=C(C(=O)OCC2CCCCC2)C(c2ccccc2F)NC(=O)N1 (stereo not drawn)	-7%	4%	nt	nt	nt
CCCCS(=O)(=O)c1oc(-c2cccs2)nc1S(=O)(=O)c1ccc(F)cc1	-13%	42%	nt	?	-2%
COc1ccc2c3c(ccc2c1)C(=O)/C(=C/O)CC3	7.9µM*	35µM*	nt	nt	nt
CCn1c(N)c(C(=O)N2CCOCC2)sc1=S	-25%	?	45µM*	10µM*	-9%
CC(C)NC(=O)c1ccc(-c2ccccc2C(F)(F)F)o1	-3%	7%	-5%	-6%[59 µM]	-2%
C=C1c2ccccc2NC(=O)N1c1ccc(OC)cc1	-21%	17%	-3%	20µM*	0%
COc1ccc(CCNC(=S)NC(=O)c2ccc(Br)cc2)cc1OC	-34%	12%	1%	-32%	32µM*
N#CC1=C(N)n2c(s/c(=C\c3cccs3)c2=O)=C(C#N)C1c1cccs1 (stereo not drawn)	-19%	20%	45µM*	35µM*	-4%
CCOC(=O)N1CCC2(CC1)C(C(=O)C13CC4CC(CC(C4)C1)C3)C2(C#N)C#N (stereo not drawn)	-3%	22%	1%	-33%[12.7 µM]	3%
COC(=O)c1ccccc1NC(=O)Cn1cnc2ccc(S(=O)(=O)N3CCC(C)CC3)cc2c1=O	-6%[11.4 µM]	45%	89µM*	?	8%
CN(C)S(=O)(=O)c1cc(NC(=O)COC(=O)/C=C/c2ccco2)ccc1Cl	56µM*	?	?	?	?
COC(=O)c1sc(S(=O)(=O)NCc2ccccc2)c(C(=O)OC)c1C	1%	16%	9%	20%[59 µM]	2%
C(=N\N1CCN(c2ccccn2)CC1)/c1ccccn1	-21%	-7%	-6%	?	-24%
C=CCNc1nc(C(=O)OCC(=O)c2ccc(OC)cc2OC)cs1	-8%	22%	nt	21%	7%
CCCCNC(=O)C(c1ccc(OCC(=O)OC)c(C(=O)OC)c1)N(Cc1ccccc1)C(=O)CCCCCN1C(=O)NC(c2ccc(-c3ccccc3)cc2)C(C(=O)OCc2ccccc2)=C1C (stereo not drawn)	nt	nt	1%	nt	nt
Cc1ccc2cc(CN(Cc3ccc4c(c3)OCO4)Cc3nnnn3Cc3ccco3)c(=O)[nH]c2c1C	-32%	17%	22µM*	11µM*	-9%
Nc1nc(N)c2sc3nc(C(F)(F)F)cc(C(F)(F)F)c3c2n1	-21%	12%	1%	-12%[59 µM]	-3%
SMILES	JMJD2A Tudor inh	HP1b binding inh	Sfp inh	G9a block	BAZ2B inh
COc1ccc(N2CCN(c3oc(COc4ccccc4)nc3C#N)CC2)cc1	?	?	14%	10µM*	10µM*
CCOC(=O)c1c(NC(=O)c2cc(-c3ccc(Cl)cc3)on2)sc(C)c1C	-6%	7%	nt	8.9µM*	3%
CN1CCCN(S(=O)(=O)c2ccc(O)c(C(=O)O)c2)CC1	-15%	22%	9%	79µM*	-12%
COC(=O)Cc1cc(=O)n2[nH]c(C)nc2n1	?	-12%	26%	-10%[12.7 µM]	9%
COc1ccc2c(C)cc(C)nc2n1	1%	44%	5%	12%[12.7 µM]	1%
CN1/C(=C/C(=O)C2CC2)C(C)(C)c2ccccc21	-24%	40%	11%	1%	-1%
COc1cc(C2/C(=C(\O)c3ccc4c(c3)CC(C)O4)C(=O)C(=O)N2CCCn2ccnc2)ccc1O (stereo not drawn)	-16%[11.4 µM]	22%	19%	17%[59 µM]	-2%
COn1c(-c2ccccc2)nc2c1CCc1nonc1-2	7%	25%	12%	47%[12.7 µM]	6%
COc1cccc(C(=O)NCCS(=O)(=O)NCCc2ccccc2)c1	-3%	23%	nt	45µM*	6%
Cc1ccc(NC(=O)CSc2ccc(-c3ccc(-n4cccn4)cc3)nn2)c(C)c1	-8%	8%	nt	-23%	-8%
CCOC(=O)c1ccc(S(=O)(=O)N2CCN(C(C)=O)CC2)cc1	-5%	29%	19%	-22%	-20%
COCCN(CCOC)S(=O)(=O)c1ccc(C(=O)NC2CCN(Cc3ccccc3)CC2)cc1	0%	28%	6%	1%	-1%
Cc1ccc(Cn2c3ccccc3c3cn[nH]c(=O)c32)cc1	-11%	33%	3%	19%[59 µM]	25%
CCN(CC)S(=O)(=O)c1ccc(-n2cnnn2)c(C)c1	2%	30%	13%	23%	1%
COc1ccc(-c2ccc(C(c3c(C)[nH][nH]c3=O)c3c(C)[nH][nH]c3=O)o2)c([N+](=O)[O-])c1	?	-12%	20µM*	4µM*	40µM*
Cc1csc(=Nc2cccnc2)n1CC1CCCCC1	-22%	6%	-11%	?	45µM*
N#CC(C#N)=Cc1cccn1-c1ccc(C(=O)O)cc1	?	?	23%	11µM*	20µM*
CCOc1ccc(OCCOc2ccc(/C=C/C(=O)O)cc2OCC)cc1	-7%	6%	17%	?	-2%
O=C(Nc1nccs1)c1cnccn1	?	-2%	?	6.3µM*	?
CC(=O)Nc1nnc(SCC(=O)NCC2CCCO2)s1 (stereo not drawn)	-9%	27%	-1%	?	57%
CC(OC(=O)c1ccc2c(c1)OCO2)C(=O)NC1CCCCC1C (stereo not drawn)	0%	12%	nt	28µM*	-3%
FC(F)(F)c1cnc(Sc2nnc(-c3cccs3)n2CC2CCCO2)c(Cl)c1 (stereo not drawn)	-8%	15%	0%	-36%[12.7 µM]	-27%
O=C1c2ccccc2-c2nnc(-c3ccccc3)cc21	-28%	18%	4%	5%[0.501 µM]	?
CCOC(=O)C1CCN(C(=O)CCc2nnc3ccc(NCc4ccco4)nn23)CC1	-24%	29%	5%	-9%	?
